# Values joined by “and” are separate entries in the source; they are usually repeats but may differ in a detail not shown here. Identical values can stand only once. Inconclusive results are not listed. Entries that show only a call come without a potency. More than one record can exist for a structure, and the calls need not agree. Active and inactive are the calls of the source. Calls come from the whole dose curve; as a rule, active = well fitted inhibition curve with a large enough effect in the signal ratio in the repeat runs; inconclusive = weak or mixed curves, or effect the other way; inactive = flat fitted curve, though single readings scatter; the % refers to the signal ratio.
# Assay: qHTS assay for small molecule disruptors of the mitochondrial membrane potential (AID 720635)
# Settings: HepG2 mitochondrial membrane potential, Mito-MPS dye ratio; series mostly up to 83.2 µM
# Text: U.S. Tox21 Program National Center for Advancing Translational Sciences [NCATS] NIH Chemical Genomics Center [NCGC] U.S. Environmental Protection Agency [EPA] National Institutes of Environmental Health Sciences [NIEHS] National Toxicology Program [NTP] U.S. Food and Drug Administration [FDA] Tox21 Assay Overview: Mitochondrial membrane potential (MMP), one of the parameters for mitochondrial function, is generated by mitochondrial electron transport chain that creates an electrochemical gradient by a series of redox reactions. This gradient drives the synthesis of ATP, a crucial molecule for various cellular processes. Measuring MMP in living cells is commonly used to assess the effect of chemicals on mitochondrial function. […] The dye accumulates in the mitochondria of healthy cells as aggregates, with red fluorescence. The mitochondrial potential collapses and the dye can no longer accumulate in the mitochondria and remains in the cytoplasm in monomers, with green fluorescence.
# Tox21 Assay Protocol Summary: 2,000 HepG2 cells in 5 uL/well were dispensed into black, clear-bottom 1536-well plates using a Multidrop Combi (Thermo Scientific) dispenser. The assay plates were incubated overnight at 37C to allow cells to attach to the wells, followed by the transfer of 23 nL compound or DMSO vehicle by a pin tool (Kalypsys). The plates were incubated for 1 hr at 37C and 5% CO2, followed by the addition of 5 uL of 2X Mito-MPS dye (BD Biosciences) into each well using Flying Reagent Dispenser (Aurora Discovery) and then following 30 min incubation at 37C. Fluorescence intensity (490nm excitation and 535nm emission for monomers; and 540nm excitation and 590nm emissions for aggregates) was measured using an Envision plate reader.
# Potency is the fitted concentration of half-maximal effect.
row,SMILES,Potency
1,c1cc2c3c(cccc3c1)CC2,inactive
2,CC(C)(Cl)Cl,inactive
3,Cc1cccc([N+](=O)[O-])c1,inactive
4,C1CC2OC2CC1C1CO1 (stereo not given),inactive
5,Clc1ccccc1Cl,inactive
6,BrCCBr,inactive
7,ClCc1cccnc1,inactive
8,Nc1ccc(Cc2ccc(N)cc2)cc1,inactive
9,O=NN1CCCCCCC1,inactive
10,Oc1ccccc1Cl,inactive
11,CC(C)C1(C)N=C(c2nc3ccccc3cc2C(=O)O)NC1=O (stereo not given),inactive
12,CCCCCOC(=O)c1ccccc1C(=O)OCCCCC,inactive
13,CCOP(OCC)OCC,inactive
14,CCN(CC)CCO,inactive
15,Clc1ccc(Cl)cc1,inactive
16,CCCCCCCCCCCC#N,inactive
17,CCC(C)(CC)c1cc(NC(=O)c2c(OC)cccc2OC)on1,27.4 µM (active) and 20.9 µM (active)
18,CCCN(CCC)N=O,inactive
19,O=[N+]([O-])c1ccc([As](=O)(O)O)cc1,inactive
20,C#CC(C)(C)NC(=O)c1cc(Cl)cc(Cl)c1,inactive

row,SMILES,Potency
1,COP(N)(=O)SC (stereo not given),inactive
2,CN(C)N=O,inactive
3,C=C(C)CCl,inactive
4,C=CC(N)=O,inactive
5,CC(C)OC(=O)Nc1ccccc1,inactive
6,Nc1ccccc1C(=O)O,inactive
7,COC(=O)NC(=S)Nc1ccccc1NC(=S)NC(=O)OC,inactive
8,CCC[N+](=O)[O-],inactive
9,Cc1ccc([N+](=O)[O-])cc1C,47.7 µM (active) and inactive
10,CCCCN(CCCC)SN(C)C(=O)Oc1cccc2c1OC(C)(C)C2,62.1 µM (active)
11,CON(C)C(=O)Nc1ccc(Cl)c(Cl)c1,61.4 µM (active) and 43.3 µM (active)
12,CN=C=S,inactive
13,NCC(O)c1ccc(O)cc1 (stereo not given),inactive
14,[O-][Cl+2]([O-])O,inactive
15,CC(C)C#N,inactive
16,c1ccc(-c2ccccc2)cc1,inactive
17,CC(NC(C)(C)C)C(=O)c1cccc(Cl)c1 (stereo not given),inactive
18,CC(C)=C[C@@H]1[C@@H](C(=O)OCc2coc(Cc3ccccc3)c2)C1(C)C,23.7 µM (active)
19,O=C(O)c1ccccn1,inactive
20,Cn1cc(-c2ccccc2)c(=O)c(-c2cccc(C(F)(F)F)c2)c1,inactive
